The list is not random: actives were taken first. Their share in the collection is about 3.4%.
TMEM16A inh: TMEM16A chloride channel inhibitors, primary screen, cell-based, HTS; Anoctamin-1 (Mus musculus), Q8BHY3; HEK293 TMEM16A/YFP iodide influx fluorescence, ionomycin; normalized B-score (activity score, 25-100; higher = stronger inhibition) at 10 µM; 1.2% of 310,000 active;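 active means ratio plate-corrected score three or more library SD toward inhibition, starting fluorescence score within five deviations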;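 further: score derived from kinetic fluorescence span divided by baseline fluorescence per well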
MEKK2 mut-MEK5: MEK5 binding signal on mutant MEKK2 PB1, primary screen, biochemical, multiplex bead flow cytometry, Alexa488-MEK5. Alexa488-MEK5 binding to MEKK2 mutant. percent response, % at 10 µM. 0.35% of 290,000 active. AID 1530, 2009; in the data active means percent response above about 24%, passing the limit was not always enough
MEKK2 WT-MEK5: modulators of MEK5 binding to wildtype MEKK2, primary screen, biochemical, multiplex bead flow cytometry, Alexa488-MEK5; Mitogen-activated protein kinase kinase kinase 2 (Homo sapiens), Q9Y2U5; 1.1% of 290,000 active; binding response (% of control), % at 10 µM; Alexa488-MEK5 binding to MEKK2 WT; actives lie on both sides; AID 1531, 2009; in the data active means binding response below about 67% or above about 130%
NTR1 agonist: agonists of human NTR1, primary screen, imaging, U2OS cells, beta-arrestin-GFP, high content | AID 493036, 2011 | activation, % at 20 µM | 0.17% of 330,000 active | NTR1-U2OS beta-arrestin-GFP spot imaging, agonist mode | Neurotensin receptor type 1 (Homo sapiens), P30989;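 active means activation at or above 40% of the spot to cytoplasm intensity ratio, with at least 20 cells analyzed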;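 further: 0% = DMSO without peptide and 100% = 100 nM NTR1 peptide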
Target sequence (P30989 whole entry, looked up): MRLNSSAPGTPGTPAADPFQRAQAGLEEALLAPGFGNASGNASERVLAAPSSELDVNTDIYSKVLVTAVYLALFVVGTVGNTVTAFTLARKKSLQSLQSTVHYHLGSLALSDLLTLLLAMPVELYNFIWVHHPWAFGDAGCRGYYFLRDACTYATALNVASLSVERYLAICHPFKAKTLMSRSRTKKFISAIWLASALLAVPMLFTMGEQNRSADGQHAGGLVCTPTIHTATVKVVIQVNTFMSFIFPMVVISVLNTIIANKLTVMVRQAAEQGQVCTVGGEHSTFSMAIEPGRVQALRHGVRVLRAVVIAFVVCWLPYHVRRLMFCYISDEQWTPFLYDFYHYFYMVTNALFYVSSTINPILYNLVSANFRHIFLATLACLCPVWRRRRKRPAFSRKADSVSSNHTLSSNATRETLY
TMEM16A act: TMEM16A chloride channel activators or potentiators, primary screen, cell-based, HTS | Anoctamin-1 (Mus musculus), Q8BHY3 | B-score at 10 µM | 0.3% of 340,000 active | HEK293 TMEM16A/YFP-H148Q/I152L, iodide quench fluorescence; active compounds read low;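 active means fluorescence-ratio B-score plate-corrected deviation score at least 3 library SD below zero, with starting fluorescence score within 5 deviations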;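 further: channel opened by trigger with iodide after compound preincubation; score built on the fluorescence ratio of max minus min over baseline; more negative score means more quench and so TMEM16A activation or potentiation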
MEKK3 PB1 HTS: modulators of MEKK3-MEK5 PB1 binding, primary screen, biochemical, wildtype MEKK3, multiplex bead flow cytometry, Alexa488-MEK5 | Mitogen-activated protein kinase kinase kinase 3 (Homo sapiens), Q99759 | bead-based flow cytometry, Alexa488-MEK5 binding to MEKK3; actives lie on both sides; 0 = blocked by unlabeled MEK5, 100 = vehicle | binding response (% of control), % at 10 µM | 1.4% of 290,000 active;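 active means binding response more than 3 SD above or below the average of its plate-row segment, actives on both sides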;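 further: Alexa488 bead fluorescence after subtracting the streptavidin-only scavenger bead signal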
MEKK2wt confirm: modulators of MEK5 binding to wildtype MEKK2, confirmation, biochemical, single concentration, multiplex bead flow cytometry; 2.4% of 5,900 active; Alexa488-MEK5 binding to MEKK2 WT; actives lie on both sides; binding response (% of control), % at 10 µM; shares compounds with MEKK3 PB1 HTS; AID 1892, 2009; in the data active means binding response below about 16% or above about 210%; inactive means in between
MEKK2mut confirm: mutant MEKK2 PB1-MEK5 binding signal retest – biochemical, single concentration, multiplex bead flow cytometry, confirmation | shares compounds with MEKK3 PB1 HTS | 2% of 5,900 active | Alexa488-MEK5 binding to MEKK2 mutant | percent response, % at 10 µM; in the data active means percent response mostly above about 71%, no sharp cut-off; inactive means mostly below about 38%;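 further: higher means compound restores mutant binding toward wildtype level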
MEKK3-MEK5 inh: MEKK3 wild-type PB1 binding to MEK5, inhibitors, confirmation, biochemical, bead multiplex flow cytometry, single concentration, wildtype | shares compounds with MEKK3 PB1 HTS | binding response (% of control), % at 10 µM | 1.8% of 5,900 active | Alexa488-MEK5 binding to MEKK3; active compounds read low;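 active means binding response below 72% of control, or above a set upper limit, though filed actives all read lower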;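 further: 100% = DMSO only wells and 0% = binding blocked by excess unlabeled MEK5; lower values mean stronger disruption of MEK5 binding to MEKK3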
Starred values were filed as active, the others as inactive; i = inactive; x = not tested or not shown; [ ] = remark or other dose.

SMILES	TMEM16A inh	MEKK2 mut-MEK5	MEKK2 WT-MEK5	NTR1 agonist	TMEM16A act	MEKK3 PB1 HTS	MEKK2wt confirm	MEKK2mut confirm	MEKK3-MEK5 inh
CCCCC(=O)NC(=S)Nc1cccc(NC(=O)c2ccccc2)c1	i	-15.0	61.0	2.4	i	49.0*[inhibitor]	96.0	-6.0	99.0
O=C1C2C3C=CC(C3)C2C(=O)N1c1ccc2ccccc2c1 (stereo unspecified)	i	26.0*	116.0	-1.0	i	114.0	99.0	-4.0	99.0
CC(=O)c1ccc(N2C(=O)CC(N3CCN(S(=O)(=O)c4ccc(C)c(C)c4)CC3)C2=O)cc1 (stereo unspecified)	x	x	x	-0.1	i	x	x	x	x
O=S1(=O)CC(O)C(NCc2cccnc2)C1 (stereo unspecified)	i	-11.0	89.0	0.8	i	82.0*[inhibitor]	100.0	-2.0	103.0
CCOC(=O)c1c(CSC(=N)N)n(-c2ccccc2)c2cc(Br)c(OC(C)=O)cc12	i	22.0	143.0*	30.6	i	102.0	169.0	48.0	112.0
O=C(NC1CC2CCCC(C1)N2Cc1ccco1)NC12CC3CC(CC(C3)C1)C2 (stereo unspecified)	i	6.0	125.0	-0.8	i	132.0*	110.0	12.0	105.0
CN1C(=O)/C(=C/c2cn(CC(=O)NCc3ccco3)c3ccccc23)NC1=S	i	1.0	96.0	-1.3	x	101.0	x	x	x
CCNC(=S)N/N=C/c1ccc(OCC(=O)Nc2ccc(OC)cc2)c(OC)c1	i	1.0	102.0	-1.1	i	103.0	x	x	x
CC(C)(c1ccccc1)c1ccc(OCCCNCCO)cc1	i	13.0	145.0*	2.8	i	108.0	134.0	27.0	109.0
CC12CCC3C(CCC4CC(O)CCC43C)C1CC(O)C2 (stereo unspecified)	x	x	x	x	i	x	x	x	x
c1nc(NCCN2CCOCC2)c2sc3nc(N4CCOCC4)c4c(c3c2n1)CCC4	i	1.0	102.0	x	i	99.0	x	x	x
COc1ccc(C(=O)/C=C/C(=O)N(CC(=O)NC2CCCCC2)Cc2ccccc2)c(O)c1	x	-3.0	93.0	x	i	97.0	x	x	x
O=C(CCN1CCC(c2ccccc2)C1)c1cccs1 (stereo unspecified)	i	-8.0	81.0	-0.2	i	81.0*[inhibitor]	100.0	-3.0	100.0
CN1CCN(C2=Cc3ccc(Cl)cc3Sc3ccc(F)cc32)CC1	i	27.0*	150.0*	2.4	i	114.0	169.0	42.0	109.0
COc1cc2c(cc1OC)C(c1ccc(-c3ccc(Cl)c(Cl)c3)o1)=NCC2	i	28.0	149.0*	6.6	i	105.0	152.0	49.0	113.0
Cc1[nH]c2ccccc2c1/C=N/n1cnnc1	i	-1.0	98.0	-1.3	i	98.0	x	x	x
OCCN1CCN(CC/C=C2/c3ccccc3Sc3ccc(C(F)(F)F)cc32)CC1	i	x	x	6.1	i	x	x	x	x
Cc1oc(/C=N/NC(=O)CC2(C)OCCO2)cc1Br	i	2.0	111.0	1.0	i	132.0*	107.0	6.0	106.0
CC1CCCCN1CCNC(=O)C1CCN(S(=O)(=O)N2CCCCC2)CC1 (stereo unspecified)	i	2.0	102.0	1.3	i	101.0	x	x	x
COc1ccc(N2CCOCC2)c(NC(=O)c2cccs2)c1	i	-3.0	101.0	0.0	i	101.0	x	x	x
CCC(C)N(C)C1CCN(C(=S)Nc2cccc(SC)c2)CC1 (stereo unspecified)	i	10.0	113.0	0.0	i	104.0	x	x	x
CN(C)CCCNC(=O)COc1ccc(Br)cc1Cl	i	-1.0	101.0	-1.0	i	96.0	x	x	x
O=C(COc1cccc(NC(=O)c2cccs2)c1)c1ccc(F)cc1	i	1.0	105.0	3.1	i	138.0*	104.0	2.0	105.0
N#C/C(=C/c1cn(CC(=O)O)c2ccccc12)C(=O)Nc1ccccc1	i	5.0	41.0*[inhibitor]	0.6	i	100.0	96.0	0.0	100.0
O=C(Nc1ccccc1)OCCOc1ccc(Br)cc1	i	6.0	101.0	1.3	i	106.0	x	x	x
SMILES	TMEM16A inh	MEKK2 mut-MEK5	MEKK2 WT-MEK5	NTR1 agonist	TMEM16A act	MEKK3 PB1 HTS	MEKK2wt confirm	MEKK2mut confirm	MEKK3-MEK5 inh
O=C(NCc1ccc(N2CCCC2=O)cc1)Nc1cccc2ccccc12	i	-9.0	-1.0*[inhibitor]	-1.1	i	1.0*[inhibitor]	101.0	1.0	103.0
CCOc1ccc(N2CC(C(=O)NCCCN3CCOCC3)CC2=O)cc1 (stereo unspecified)	i	-21.0	3.0*[inhibitor]	-0.2	i	2.0*[inhibitor]	102.0	7.0	105.0
COc1ccc(Nc2nc(N)nc(CSCCO)n2)cc1	i	13.0	135.0*	-0.3	i	115.0	99.0	-1.0	101.0
O=C(/C=C/N1CCN(Cc2ccccc2)CC1)C(F)(F)F	i	-15.0	69.0	-0.5	i	62.0*[inhibitor]	102.0	1.0	103.0
CCc1ccc2c(COC(=O)C3CC(=O)N(CCc4ccccc4)C3)cc(=O)oc2c1 (stereo unspecified)	x	x	x	0.2	i	x	x	x	x
CCn1c(SCC(=O)N=Nc2c(O)[nH]c3ccccc23)nnc1-c1ccc(C(C)(C)C)cc1	i	1.0	111.0	1.4	x	132.0*	99.0	-3.0	99.0
COc1ccc2[nH]c(C)c(CCNC(=S)Nc3cc(C)cc(C)c3)c2c1	i	-4.0	100.0	3.0	i	104.0	x	x	x
CC1CC2=C(C(=O)O1)C(c1ccc(Cl)cc1)Nc1ccccc1N2 (stereo unspecified)	i	-1.0	91.0	0.0	i	71.0*[inhibitor]	104.0	8.0	104.0
CCOC(=O)N1CCN(C(=O)c2ccc(OC)c(S(=O)(=O)N3CCOCC3)c2)CC1	i	x	x	0.5	i	x	x	x	x

Assay outcomes as filed in PubChem BioAssay.
